FUS suppressor: FUS proteinopathy suppression in yeast; Potency, µM (series often up to 76.6 µM), actives largely listed as activators; 390,000 compounds, 0.24% hits; S. cerevisiae FUS-expressing, growth rescue, OD600, 24 h;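 note: potency is the fitted concentration of half-maximal effect; plate controls were DMSO vehicle for no effect and reference control for full effect; nearly all actives have a fitted effect of over 55% in size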
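Yeast expressing FUS under galactose induction, OD 0.005 in 2% galactose medium; compounds in a dilution series, 24 h at 30C. Growth rescue by absorbance at 600 nm; CP55940 positive control, DMSO negative.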
MmCpn inh: inhibitors of Methanococcus maripaludis chaperonin TRiC (MmCpn); purified Mm-Cpn ATPase, ADP Transcreener TR-FRET; Potency, µM (top dose mostly 76.9 µM), for the others: at the top dose activity, negative = inhibition, hits mostly inhibitors; 330,000 compounds, 0.031% hits; note: potency is the fitted concentration of half-maximal effect; % is set by controls: 0 for no effect and ±100 for the full control effect; nearly all actives have a fitted effect of over 80% in size
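TR-FRET (320 nm excitation; 590 and 665 nm emission) reports ADP made from 10 uM ATP by 25 nM enzyme; compounds were preincubated 10 min, reaction run 30 min, both at 37°C.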
Abeta rescue: compounds reversing amyloid beta toxicity in yeast; yeast expressing A-beta42, growth rescue, OD600, 48 h; response scale: 0% DMSO, 100% iron-clioquinol control; Potency, µM (series often up to 46.1 µM), actives largely listed as activators; 410,000 compounds, 0.063% hits; AID 1347071; note: potency is the fitted concentration of half-maximal effect; nearly all actives have a fitted effect of over 55% in size
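Yeast A-beta toxicity model in growth medium with pinned compounds, 48 h at 30 C; growth read as absorbance at 600 nm. Normalized to FeCl3/clioquinol equimolar mix (positive) and DMSO (negative).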
aSyn yeast inh: inhibitors of alpha-synuclein toxicity in yeast; 370,000 compounds, 0.14% hits; Yeast expressing alpha-synuclein, growth rescue, BacTiter-Glo, 24 h; Potency, µM (series often up to 46.1 µM), without a hit: at the top dose growth rescue (activation), most hits filed as activators; AID 652106; note: potency is the fitted concentration of half-maximal effect; % of control where 0% means no effect; nearly all actives have a fitted effect of over 65% in size
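Readout is rescue of growth in alpha-synuclein-expressing yeast, so inhibitors of toxicity appear as activators. Growth after 24 hr at 30 deg C in galactose medium is quantified by luminescence.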
CCT chaperon mod: cytosolic chaperonin activity modulation; purified chaperonin ATPase assay, HTRF ADP detection, 30 min; 360,000 compounds, 0.3% hits; activity change, % (no concentration beside the values), hits read low; in the data active = activity change below about -30%; note: % is set by controls: 0 for no effect and ±100 for the full control effect
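Enzyme 40 or 20 nM (batch-dependent) in Tris pH 7.4/KCl/MgCl2/DTT; cpd 76 uM single point; ATP 10 uM; 30 min 37 °C; Transcreener ADP HTRF detection, 30 min RT; ratio 665/615.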
TDP-43 yeast inh: TDP-43 toxicity inhibition in yeast; Potency, µM (series often up to 46.1 µM), for inactives: at the highest dose growth rescue (activation), actives largely listed as activators; 410,000 compounds, 1.8% hits; TDP-43 expressing yeast growth rescue, BacTiter-Glo, 24 h; note: potency is the fitted concentration of half-maximal effect; % of control where 0% means no effect; nearly all actives have a fitted effect of over 50% in size
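Growth rescue of TDP-43-toxic yeast measured as ATP luminescence (BacTiter-Glo). Cells grown to mid-log in raffinose, induced in galactose at OD600=0.02, exposed to compound 24 hr at 30 deg C.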
The depositor's hits bear a star; ! = a repeat was not active; [ ] = remark or other dose. This is a sample that favours compounds with a hit; in the whole collection about 2.3% have one here. Unless noted, calls come from the whole dose curve; as a rule, active = well fitted curve in the direction sought with a large enough effect; inconclusive = small, poorly fitted or top-dose-only effect, or another doubt; inactive = no such curve, though single readings can be large; an effect the other way counts as inactive or inconclusive.

Nc1ncnc2c(C3OC(CO)C(O)C3O)c[nH]c12 (configuration not stated) was read as Abeta rescue inactive, aSyn yeast inh 11µM*, CCT chaperon mod -2 and TDP-43 yeast inh 3.2µM*.
For COC(=O)N1C(=O)[C@](Cc2ccccc2)(c2ccccc2)N1C(=O)OC the results were FUS suppressor inactive, MmCpn inh -1%, Abeta rescue inactive, aSyn yeast inh 4%, CCT chaperon mod -1 and TDP-43 yeast inh 18µM*.
For CCNC(=O)C1=C(O)c2sccc2N(C)S1(=O)=O the results were FUS suppressor inactive, MmCpn inh 0%, Abeta rescue inactive, aSyn yeast inh 6%, CCT chaperon mod -1 and TDP-43 yeast inh 8.9µM*.
Screening C#CCOc1ccc(C2C(C(=O)OC)=C(C)NC3=C2C(=O)c2ccccc23)cc1OCC (configuration not stated) returned FUS suppressor inconclusive, Abeta rescue inactive and TDP-43 yeast inh 18%.
Screening CCn1c(SCC(=O)NCc2ccco2)nnc1-c1cccc(N(C)C)c1 returned aSyn yeast inh 4%.
C[C@@H]1CCCN1c1cccc2c1S(=O)(=O)N1CC[C@@H](C1)O2 was read as FUS suppressor inactive.
Screening COc1cc2nc(N3CCN(C)CC3)nc(NC3CCN(Cc4ccccc4)CC3)c2cc1OC returned aSyn yeast inh -5%.
For CCCC[C@H]1C2CC(OC(=O)NCCCc3ccccc3)C(C2)[C@H]2CCCCN21 (some centres not stated) the results were FUS suppressor inactive.
O=C(CCn1c(=O)c2cccn2c2cccnc21)N1CCN(c2cccc(C(F)(F)F)c2)CC1 was read as FUS suppressor inactive, Abeta rescue inactive and TDP-43 yeast inh 25µM*.
For CCOC(=O)[C@@]12CCCC=C1N(CCc1ccc(Cl)cc1)C(=O)[C@H]2CC(=O)NCc1cccs1 the results were FUS suppressor inactive.
O=C(Nc1c(Cl)cccc1Cl)c1cc(-c2cccc(O)c2)on1 was read as FUS suppressor inactive, Abeta rescue inactive and TDP-43 yeast inh 16µM*.
For O=C(CSCc1ccc(F)cc1)N1CCN(c2ccc(Cl)cc2)CC1 the results were FUS suppressor inconclusive, Abeta rescue inactive and TDP-43 yeast inh 18µM*.
Cc1ccc(C(=O)c2cccc(N)c2)cc1C was read as FUS suppressor inactive, MmCpn inh 1%, Abeta rescue inactive, aSyn yeast inh 8%, CCT chaperon mod 0 and TDP-43 yeast inh 3%.
O=C(c1cc2cc(Br)ccc2[nH]1)N1CCc2ccccc21 was read as FUS suppressor inactive, MmCpn inh -4%, Abeta rescue inactive, aSyn yeast inh 0%, CCT chaperon mod -38* and TDP-43 yeast inh 19%.
Screening O=C(CSc1ncc(-c2ccccc2)[nH]1)Nc1ccc(Cl)cc1 returned FUS suppressor inactive, Abeta rescue inactive and TDP-43 yeast inh 22µM*.
COC(=O)c1ccc(N2C(=O)CC(N(C)CCc3ccc(OC)c(OC)c3)C2=O)cc1 (configuration not stated) was read as FUS suppressor inactive, MmCpn inh 0%, Abeta rescue inactive, aSyn yeast inh -56%, CCT chaperon mod 2 and TDP-43 yeast inh inconclusive.
CCN(CC)CCCNC(=S)N1CCN(c2nc(-c3ccccc3)cs2)CC1 was read as FUS suppressor inactive, MmCpn inh 0%, Abeta rescue inactive, aSyn yeast inh 1%, CCT chaperon mod 0 and TDP-43 yeast inh -17%[1.82 µM].
`Cc1nc2ccc(S(=O)(=O)NCC(=O)NCc3ccccc3Cl)cc2s1` gave FUS suppressor inactive.

Screening data as filed in PubChem.
